Laboratory results: PubChem BioAssay (NCATS)
Results filed as inconclusive are left out. Active and inactive are the calls of the source. The call rests on the fitted dose curve; in most records, active means well fitted curve in the direction sought with a large enough effect; inconclusive means small, poorly fitted or top-dose-only effect, or another doubt; inactive means no such curve, though single readings can be large; an effect the other way counts as inactive or inconclusive.

Columns and labels:
[1] = target: Cytochrome P450 3A4 (Homo sapiens) (UniProt P08684); assay: qHTS Assay for Activators of Cytochrome P450 3A4 (AID 885); further: nearly all actives have a fitted effect of over 65% in size
Outline: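 Signal was normalized against complete inhibition by 57 uM ketoconazole. The reaction used 20nM CYP3A4 with 25uM Luciferin-PPXE, 10-min compound preincubation and a 60-min NADPH-supported step at RT.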

[2] = Confirmation and Secondary Assay for Modulators of Hemoglobin Beta Chain Splicing at IVS2 654 locus (AID 910);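 further: per-well total GFP intensity by laser scanning cytometry after 2-day treatment; % of control where 0% means no effect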
Outline: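 HeLa cells stably carrying EGFP interrupted by mutant beta-globin IVS2-654 intron (CMV-driven) were treated with compound for 2 days at 37C; corrected splicing was scored as total peak GFP intensity per well (488 nm excitation, 500-520 nm emission).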

[3] = target: Ubiquitin carboxyl-terminal hydrolase 1 (Homo sapiens) (UniProt O94782); assay: Inhibitors of USP1/UAF1: Pilot qHTS (AID 504865); further: potency means the concentration at half of the fitted maximal effect; nearly all actives have a fitted effect of over 35% in size
Outline: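 USP1/UAF1 complex (1nM) preincubated with compound 15 min at room temperature, then Ub-Rho substrate (150nM final) added. Fluorescence read kinetically at 480/540 nm, 6 reads every 60 seconds. Buffer: 50mM HEPES pH 7.8, 0.5mM EDTA, 0.1 mg/ml BSA, 1mM TCEP, 0.01% Tween-20.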

[4] = target: Rap guanine nucleotide exchange factor 3 (Homo sapiens) (UniProt O95398); assay: Confirmatory qHTS for antagonist of cAMP-regulated guanine nucleotide exchange factor 3 (EPAC1) (AID 1645880); further: nearly all actives have a fitted effect of over 55% in size; further: potency means the concentration at half of the fitted maximal effect
Outline: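 Nucleotide exchange uses 100 nM EPAC1, 250 nM RAP1B-BODIPY-GDP and 50 uM GDP, with compounds in a concentration-titration series. After 5 min at room temperature, fluorescence (480 nm ex/540 nm em) is read every 5 min for 30 min. Data are normalized to control ATA and DMSO.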

[5] = target: Rap guanine nucleotide exchange factor 3 (Homo sapiens) (UniProt O95398); assay: Confirmatory qHTS for agonist of cAMP-regulated guanine nucleotide exchange factor 3 (EPAC1) (AID 1645881);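 further: EPAC1 catalysed release of BODIPY-GDP from Rap1B seen as fluorescence loss; 100% = effect of cAMP agonist control; nearly all actives have a fitted effect of over 75% in size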
[6] = target: Rap guanine nucleotide exchange factor 4 (Homo sapiens) (UniProt Q8WZA2); assay: Confirmatory qHTS for agonist of cAMP-regulated guanine nucleotide exchange factor 4 (EPAC2) (AID 1645884);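 further: nucleotide exchange releases bodipy-GDP from Rap1 and this lowers its fluorescence; on the % scale 0 is the no-effect control and ±100 the full control effect; nearly all actives have a fitted effect of over 65% in size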
[7] = target: Glutathione peroxidase 1 (Homo sapiens) (UniProt P07203); assay: Primary qHTS Assay for Inhibitors of Recombinant Selenoprotein Glutathione Peroxidase 1 (GPX1) (AID 1845191); further: on the % scale 0 is the no-effect control and ±100 the full control effect; nearly all actives have a fitted effect of over 65% in size
Outline: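 Recombinant GPX1 (10 nM final) was preincubated with compound for 30 min at room temperature, then reacted with 1 mM GSH, 0.5 mM CHP, 0.5 mM NADPH and 100 nM glutathione reductase; NADPH fluorescence (340/450 nm) was read at 0 and 15 min.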

[8] = target: Rap guanine nucleotide exchange factor 4 (Homo sapiens) (UniProt Q8WZA2); assay: Confirmatory qHTS for antagonist of cAMP-regulated guanine nucleotide exchange factor 4 (EPAC2) (AID 1645885); further: nearly all actives have a fitted effect of over 25% in size; further: potency means the concentration at half of the fitted maximal effect; on activity change, negative = inhibition: on the % scale 0 is the no-effect control and ±100 the full control effect
[9] = target: Rap guanine nucleotide exchange factor 3 (Homo sapiens) (UniProt O95398); assay: Counterscreen qHTS for agonist of cAMP-regulated guanine nucleotide exchange factor 3 (EPAC1) (AID 1645889); further: % of control where 0% means no effect; nearly all actives have a fitted effect of over 40% in size
Outline: (§1)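 Measured: fluorescence of BODIPY-GDP bound to Rap1B, which falls as exchange proceeds. Conditions include 50 uM competing GDP, 5 and 30 min reads, and a later cAMP challenge for antagonist detection.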

[10] = qHTS for Inhibitors of the vitamin D receptor (VDR): Hit Validation using a Texas Red Assay (AID 602201); further: potency means the concentration at half of the fitted maximal effect
Outline: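 Fluorescence polarization (Ex 595/Em 615 nm) of Texas Red (7 nM) with 1.5 uM VDR-LBD and LG19078 (final concentrations). Compounds were incubated for 2 hours at room temperature.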

[11] = target: Rap guanine nucleotide exchange factor 3 (Homo sapiens) (UniProt O95398); assay: Counterscreen qHTS for antagonist of cAMP-regulated guanine nucleotide exchange factor 3 (EPAC1) (AID 1645888);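 further: fluorescence loss as bound BODIPY-GDP is released from Rap1B; % of control where 0% means no effect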
Outline: as §1

Sequence of Rap guanine nucleotide exchange factor 4 (Homo sapiens) (Q8WZA2 whole entry, looked up): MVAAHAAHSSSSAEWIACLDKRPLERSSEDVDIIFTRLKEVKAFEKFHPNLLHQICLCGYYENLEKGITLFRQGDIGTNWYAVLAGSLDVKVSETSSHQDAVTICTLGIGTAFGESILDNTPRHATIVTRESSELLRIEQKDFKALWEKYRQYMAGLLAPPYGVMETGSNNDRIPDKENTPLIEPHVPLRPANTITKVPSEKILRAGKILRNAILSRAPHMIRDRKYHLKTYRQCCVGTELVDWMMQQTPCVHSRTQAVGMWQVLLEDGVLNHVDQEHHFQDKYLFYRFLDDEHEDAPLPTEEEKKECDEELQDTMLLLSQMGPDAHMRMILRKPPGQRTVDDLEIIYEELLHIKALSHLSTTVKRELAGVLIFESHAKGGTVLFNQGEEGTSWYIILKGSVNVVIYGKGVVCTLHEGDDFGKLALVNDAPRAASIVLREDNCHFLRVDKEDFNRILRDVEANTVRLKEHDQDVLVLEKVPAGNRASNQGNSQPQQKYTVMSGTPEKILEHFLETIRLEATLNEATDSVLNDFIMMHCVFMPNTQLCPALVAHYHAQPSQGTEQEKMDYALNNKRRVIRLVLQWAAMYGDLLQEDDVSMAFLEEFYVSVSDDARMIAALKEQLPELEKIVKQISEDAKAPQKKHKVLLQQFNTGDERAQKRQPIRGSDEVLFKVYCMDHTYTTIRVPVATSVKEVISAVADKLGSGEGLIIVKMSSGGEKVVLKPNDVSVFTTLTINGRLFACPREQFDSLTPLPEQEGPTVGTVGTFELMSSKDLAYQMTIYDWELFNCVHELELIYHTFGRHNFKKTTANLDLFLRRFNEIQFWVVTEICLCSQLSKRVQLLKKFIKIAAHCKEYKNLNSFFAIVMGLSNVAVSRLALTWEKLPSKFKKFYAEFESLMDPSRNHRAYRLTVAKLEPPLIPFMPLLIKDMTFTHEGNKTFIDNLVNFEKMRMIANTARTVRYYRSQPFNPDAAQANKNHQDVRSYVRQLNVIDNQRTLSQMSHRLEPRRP
Sequence of Rap guanine nucleotide exchange factor 3 (Homo sapiens) (O95398 whole entry, looked up): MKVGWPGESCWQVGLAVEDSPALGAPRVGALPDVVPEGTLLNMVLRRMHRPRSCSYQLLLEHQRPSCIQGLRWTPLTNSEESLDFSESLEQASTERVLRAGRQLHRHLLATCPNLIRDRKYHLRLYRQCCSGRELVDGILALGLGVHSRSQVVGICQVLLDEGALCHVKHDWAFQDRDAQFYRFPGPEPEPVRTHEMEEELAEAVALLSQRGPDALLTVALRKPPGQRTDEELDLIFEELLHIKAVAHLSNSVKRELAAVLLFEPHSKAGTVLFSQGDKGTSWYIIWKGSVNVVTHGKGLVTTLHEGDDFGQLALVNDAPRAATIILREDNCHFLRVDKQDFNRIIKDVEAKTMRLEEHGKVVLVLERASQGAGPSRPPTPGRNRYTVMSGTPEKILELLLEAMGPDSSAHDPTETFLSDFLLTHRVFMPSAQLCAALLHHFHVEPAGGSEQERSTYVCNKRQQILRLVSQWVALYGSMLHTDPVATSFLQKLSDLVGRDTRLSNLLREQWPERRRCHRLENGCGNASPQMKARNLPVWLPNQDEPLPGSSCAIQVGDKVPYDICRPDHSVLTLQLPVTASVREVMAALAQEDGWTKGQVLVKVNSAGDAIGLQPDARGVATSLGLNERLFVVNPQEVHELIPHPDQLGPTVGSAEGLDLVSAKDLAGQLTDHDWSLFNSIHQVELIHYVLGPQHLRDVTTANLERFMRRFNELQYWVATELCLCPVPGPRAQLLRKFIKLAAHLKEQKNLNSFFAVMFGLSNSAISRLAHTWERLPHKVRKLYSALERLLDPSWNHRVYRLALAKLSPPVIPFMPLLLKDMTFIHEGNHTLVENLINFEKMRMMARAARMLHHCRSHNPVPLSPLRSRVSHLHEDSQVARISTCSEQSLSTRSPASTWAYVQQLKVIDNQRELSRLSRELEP
Sequence of Cytochrome P450 3A4 (Homo sapiens) (P08684 whole entry, looked up): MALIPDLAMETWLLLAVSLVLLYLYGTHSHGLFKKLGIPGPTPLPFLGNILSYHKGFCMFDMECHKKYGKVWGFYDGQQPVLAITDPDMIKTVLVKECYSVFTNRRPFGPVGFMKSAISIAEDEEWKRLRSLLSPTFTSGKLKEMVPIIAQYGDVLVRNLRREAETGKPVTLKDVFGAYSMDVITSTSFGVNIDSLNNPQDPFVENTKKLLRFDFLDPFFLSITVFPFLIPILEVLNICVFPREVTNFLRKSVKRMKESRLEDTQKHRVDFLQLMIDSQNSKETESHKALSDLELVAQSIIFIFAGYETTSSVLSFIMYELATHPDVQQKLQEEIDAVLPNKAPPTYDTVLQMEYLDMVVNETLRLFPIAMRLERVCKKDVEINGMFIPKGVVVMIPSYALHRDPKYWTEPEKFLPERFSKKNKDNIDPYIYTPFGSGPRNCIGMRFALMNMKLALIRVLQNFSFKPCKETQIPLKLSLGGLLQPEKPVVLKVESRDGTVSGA
Sequence of Glutathione peroxidase 1 (Homo sapiens) (P07203 whole entry, looked up): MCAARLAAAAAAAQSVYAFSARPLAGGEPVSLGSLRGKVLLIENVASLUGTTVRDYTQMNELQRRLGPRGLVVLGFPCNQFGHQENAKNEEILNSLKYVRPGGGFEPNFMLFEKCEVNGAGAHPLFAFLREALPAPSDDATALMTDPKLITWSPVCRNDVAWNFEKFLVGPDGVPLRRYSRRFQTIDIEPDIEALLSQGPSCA
Sequence of Ubiquitin carboxyl-terminal hydrolase 1 (Homo sapiens) (O94782 whole entry, looked up): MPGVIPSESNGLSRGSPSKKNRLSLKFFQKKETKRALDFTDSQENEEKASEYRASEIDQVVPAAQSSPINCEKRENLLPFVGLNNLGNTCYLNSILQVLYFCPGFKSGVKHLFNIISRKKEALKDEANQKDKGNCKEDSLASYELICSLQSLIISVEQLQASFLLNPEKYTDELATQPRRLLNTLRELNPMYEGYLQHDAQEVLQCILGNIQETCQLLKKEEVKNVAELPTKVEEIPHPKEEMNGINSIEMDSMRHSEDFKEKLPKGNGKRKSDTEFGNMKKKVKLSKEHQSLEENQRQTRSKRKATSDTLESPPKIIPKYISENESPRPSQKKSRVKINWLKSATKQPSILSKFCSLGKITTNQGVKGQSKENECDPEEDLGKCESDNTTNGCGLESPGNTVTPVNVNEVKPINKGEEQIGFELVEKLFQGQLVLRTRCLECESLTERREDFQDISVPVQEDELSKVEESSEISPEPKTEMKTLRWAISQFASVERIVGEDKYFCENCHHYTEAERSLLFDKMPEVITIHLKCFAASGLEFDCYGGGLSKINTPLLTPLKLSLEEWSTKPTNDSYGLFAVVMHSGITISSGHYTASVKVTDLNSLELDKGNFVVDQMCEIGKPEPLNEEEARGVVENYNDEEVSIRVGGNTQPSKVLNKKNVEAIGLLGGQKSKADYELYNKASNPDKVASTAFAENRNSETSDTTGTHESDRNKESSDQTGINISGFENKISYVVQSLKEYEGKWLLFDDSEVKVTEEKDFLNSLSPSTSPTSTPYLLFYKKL

CC(C)=CCCC1(C)C=Cc2c(O)c3c(c(CC=C(C)C)c2O1)OC12C(=CC4CC1C(C)(C)OC2(C/C=C(/C)C(=O)O)C4=O)C3=O (configuration not stated)
inactive: Potency [1] | Potency [2] | Potency [5] | Potency [6] | Potency [7]
active: Potency [3] 20 µM | Potency [4] 19.8 µM

O=[N+]([O-])c1ccc(CN2CC=C(c3ccccc3)CC2)cc1
inactive: Potency [4] | Potency [5] | activation [6] 0% [at 17.1 µM, percent relative to cAMP agonist control] | activity change, negative = inhibition [8] 0.463% [at 12.7 µM] | activation [9] 8.24% [at 30.8 µM]

Cc1ccccc1N1C(=O)NC(=O)/C(=C\c2ccc3c(c2)CCCN3Cc2ccccc2)C1=O
active: Potency [10] 28.2 µM | Potency [4] 16.9 µM
inactive: Potency [5] | Potency [6] | outcome [11]

CCOC(=O)c1cc(CC)sc1/N=C/C1C(=O)NC(=S)NC1=O
inactive: Potency [4] | activity change, negative = inhibition [8] -21.4% [at 12.7 µM] | activity change, negative = inhibition [11] -8.68% [at 30.8 µM]

Cc1cc2ccccn2c1C(C[N+](=O)[O-])c1c(F)cccc1Cl (configuration not stated)
inactive: Potency [5] | Potency [6] | outcome [11]
active: Potency [8] 15.1 µM

O=C1NC(=O)N(CCc2ccc(F)cc2)C(=O)/C1=C/c1ccco1
inactive: Potency [5] | activation [6] 1.5% [at 17.1 µM, percent relative to cAMP agonist control] | activity change, negative = inhibition [8] -8.03% [at 12.7 µM]

Cc1cc(/C=C2\C(=O)NC(=O)N(Cc3ccccc3Cl)C2=O)c(C)n1-c1ccc(C(=O)O)cc1
inactive: Potency [5] | activation [6] -9.15% [at 17.1 µM, percent relative to cAMP agonist control] | activity change, negative = inhibition [8] -6.02% [at 12.7 µM] | activity change, negative = inhibition [11] 4.25% [at 30.8 µM]

O=c1[nH]c(=S)n(-c2ccc(Cl)cc2)c(O)c1C=Nc1ccc(N2CCOCC2)cc1
inactive: Potency [4] | Potency [6] | Potency [8] | Potency [9]

CC(c1ccccc1)(c1ccccc1)c1ccncc1
inactive: Potency [5] | activation [6] 0% [at 17.1 µM, percent relative to cAMP agonist control] | activity change, negative = inhibition [8] -28.4% [at 12.7 µM]

Nc1cc(Cl)c2nonc2c1[N+](=O)[O-]
inactive: Potency [5] | activation [6] 5.26% [at 17.1 µM, percent relative to cAMP agonist control] | activity change, negative = inhibition [8] 1.82% [at 12.7 µM] | activity change, negative = inhibition [11] -3.15% [at 30.8 µM]

CCOC(=O)[C@]12Cc3cc(Cl)ccc3[C@H]1N(C(C)C)C(=O)c1ccccc12
active: Potency [8] 21.3 µM
inactive: Potency [5] | Potency [6] | outcome [11]

Cc1cccc(OCCn2cccc2/C=C2/C(=O)NC(=O)N(Cc3ccco3)C2=O)c1
inactive: Potency [5] | Potency [6] | Potency [8] | outcome [11]

Cc1cc(C=C2C(=O)NC(=S)NC2=O)c(C)n1C1CCCC1
inactive: Potency [5] | Potency [6] | Potency [8] | outcome [11]

CCN(CC)c1ccc(N=Cc2c(O)n(CCc3ccc(OC)c(OC)c3)c(=O)[nH]c2=O)cc1
inactive: Potency [4] | activity change, negative = inhibition [8] -5.1% [at 12.7 µM] | activity change, negative = inhibition [11] -17.1% [at 30.8 µM]

Cc1ccc(-n2c(O)c(C=NCc3ccco3)c(=O)[nH]c2=S)cc1C
inactive: Potency [5] | Potency [6] | Potency [8] | outcome [11]

CC(=O)C1C2c3ccccc3O[C@@]1(C)N=c1s/c(=C/c3ccoc3)c(=O)n12 (some centres not stated)
inactive: Potency [5] | Potency [6] | Potency [8]

NS(=O)(=O)c1ccc(-c2ccc(C=C3C(=O)NC(=O)NC3=O)o2)cc1
inactive: Potency [5] | Potency [6] | Potency [8] | outcome [11]

CCCNC1=C(C)C(=O)C2=C(C1=O)C(COC(N)=O)[C@]1(OC)C3NC3CN21 (some centres not stated)
inactive: Potency [5] | Potency [6] | Potency [8] | outcome [11]

CCCCN1C(=O)/C(=C/c2ccc(N(C)C)cc2)C(=O)N(Cc2ccco2)C1=O
inactive: Potency [5] | activation [6] 15.2% [at 17.1 µM, percent relative to cAMP agonist control] | activity change, negative = inhibition [8] 35.5% [at 12.7 µM] | activity change, negative = inhibition [11] 25.6% [at 30.8 µM]

COCCNC(=O)c1c(N)n(CCC(C)C)c2nc3ccccc3nc12
inactive: Potency [5] | activation [6] 10.8% [at 17.1 µM, percent relative to cAMP agonist control] | activity change, negative = inhibition [8] -8.1% [at 12.7 µM] | activity change, negative = inhibition [11] -2.48% [at 30.8 µM]

CCOC(=O)[C@]12Cc3cc(OC)ccc3[C@H]1N(Cc1ccccc1)C(=O)c1ccccc12
inactive: Potency [5] | Potency [6] | outcome [11]
active: Potency [8] 19 µM

COc1cc(/C=C/c2nc3ccccc3c(=O)n2-c2cccc(O)c2)ccc1O
inactive: Potency [5] | Potency [6] | Potency [8]

COc1cccc(C(c2nnnn2C2CCCCC2)N2CCC3(CC2)C(=O)NCN3c2ccccc2)c1OC (configuration not stated)
inactive: Potency [5] | Potency [6]

Cc1cccc(-c2nc(CN3C(=O)CN=C(c4ccccc4)c4ccccc43)c(C)o2)c1
inactive: Potency [5] | Potency [6] | activity change, negative = inhibition [8] 48.3% [at 12.7 µM]
